Anthrax LF prot = inhibitors of Bacillus anthracis lethal factor protease. P15917. multiplex microsphere protease cleavage assay, LF. inhibition, % at 10 µM. 0.12% of 360,000 active. AID 588501; further: plate controls were buffer without enzyme for full effect and enzyme alone for no effect
BoNT A protease = inhibitors of Botulinum neurotoxin A light chain protease. inhibition, % at 10 µM. 0.17% of 360,000 active. multiplex microsphere protease substrate cleavage, flow cytometry; further: plate controls were buffer without enzyme for full effect and enzyme alone for no effect
Autofluor counter = compound fluorescence in toxin protease inhibitor counterscreen; compound autofluorescence counterscreen, microsphere flow cytometry; active compounds read high; fluorescence intensity (test concentration not listed); 3.1% of 360,000 active; in the data active means fluorescence intensity above about 16000; inconclusive means no clear call, values can overlap the other calls
MazF activator = MazEF (E. coli) toxin RNase activation | FAM/BHQ RNA-DNA oligo cleavage fluorescence, 5 h | activation, % at 20 µM | 0.32% of 350,000 active | P0AE70; in the data active means activation above about 50%
Target sequence (P0AE70 whole entry, looked up): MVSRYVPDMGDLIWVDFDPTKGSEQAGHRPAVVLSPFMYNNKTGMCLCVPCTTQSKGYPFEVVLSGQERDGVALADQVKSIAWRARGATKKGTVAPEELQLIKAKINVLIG
BoNT-F LC inh = BoNT F light chain protease inhibition. Multiplex microsphere protease cleavage assay, flow cytometry. inhibition, % at 10 µM. 0.22% of 360,000 active. AID 588497; in the data active means inhibition above about 35%, passing the limit was not always enough; inconclusive means no clear call, values can overlap the other calls; further: plate controls were buffer without enzyme for full effect and enzyme alone for no effect
VHR inh abs = DUSP3 (human) phosphatase inhibition; inhibition, % at 13.3 µM; recombinant VHR phosphatase, pNPP absorbance; 0.52% of 290,000 active; AID 1654; in the data active means inhibition above about 50%
Target sequence (P51452 whole entry, looked up): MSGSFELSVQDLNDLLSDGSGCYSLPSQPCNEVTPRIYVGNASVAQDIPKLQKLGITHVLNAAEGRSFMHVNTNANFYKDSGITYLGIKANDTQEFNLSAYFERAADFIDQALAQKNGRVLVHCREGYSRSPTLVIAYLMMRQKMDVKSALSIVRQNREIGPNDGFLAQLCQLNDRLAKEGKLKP
BoNTA LC inh 1 = BoNT/A light chain protease inhibition; shares compounds with BoNT-F LC inh; multiplex microsphere protease assay, flow cytometry; inhibition, % at 10 µM; 3% of 720 active; AID 602139; in the data active means inhibition above about 32%
BoNTF LC inh 1 = blocks botulinum neurotoxin F light chain protease | inhibition, % at 10 µM | multiplex microsphere protease cleavage assay, flow cytometry | shares compounds with BoNT-F LC inh | 720 tested, under 10 active | AID 602140; call rule not given here
LF protease CP1 = blocks anthrax lethal factor protease; shares compounds with BoNT-F LC inh; multiplex microsphere protease cleavage assay, LF; inhibition, % at 10 µM; 720 tested, under 10 active; AID 602142; call rule not given here
Numbers without * were called inactive. Rows were chosen to be rich in hits. Some 4.1% of all compounds tested hit in one or more screens of this group. Unless noted, no stated cut-off is given here; in the data, active means inhibition above about 30%; inconclusive means no clear call, values can overlap the other calls; inactive means below that.

Screening O=C1C=C(O)CC2(CCCCC2)C1 returned Anthrax LF prot -4, BoNT A protease 0, Autofluor counter 5714 and BoNT-F LC inh 0.
`O=C(O)C1CCCCN1C(=O)c1ccc(S(=O)(=O)N2CCCC2)cc1` (stereo not drawn) gave Anthrax LF prot 3, BoNT A protease 4, Autofluor counter 5589, MazF activator 0 and BoNT-F LC inh 6.
Screening Nc1ccccc1NC1CCCCC1 returned Anthrax LF prot 15, BoNT A protease 74*, Autofluor counter 2264, MazF activator 11, BoNT-F LC inh -30, VHR inh abs 10, BoNTA LC inh 1 17, BoNTF LC inh 1 -16 and LF protease CP1 15.
For CC(=O)OCC(=O)C1(O)CCC2C3CCC4C(OC(C)=O)C(=O)CCC4(C)C3C(=O)CC21C (stereo not drawn) the results were Anthrax LF prot -7, BoNT A protease 0, Autofluor counter 4119, MazF activator 18 and BoNT-F LC inh -7.
For CCOc1ccc(C2C(C#N)=C(N)Oc3cc(O)ccc32)cc1OCC (stereo not drawn) the results were Anthrax LF prot -16, BoNT A protease 0, Autofluor counter 4284, MazF activator -1, BoNT-F LC inh 6 and VHR inh abs 4.
For COc1cc(NC(=O)Nc2nnc([C@H]3C[C@H](O)[C@@H](CO)O3)s2)cc(OC)c1OC the results were Anthrax LF prot 1, BoNT A protease 0, Autofluor counter 3492 and BoNT-F LC inh -1.
For O=C(NCc1nnc(SCC(=O)N2CCOCC2)o1)c1c(F)cccc1F the results were Anthrax LF prot -3, BoNT A protease 1, Autofluor counter 6025, MazF activator 2, BoNT-F LC inh -2 and VHR inh abs -2.
CCCNC(=O)c1cc(C2CCCCN2C(=O)c2ccc(C#N)cc2)on1 (stereo not drawn) was read as Anthrax LF prot -9, BoNT A protease 1, Autofluor counter 2731 and BoNT-F LC inh 8.
`CC1(c2ccc(Cl)cc2)NC(=O)N(CC(=O)N2CCc3ccccc32)C1=O` (stereo not drawn) gave Anthrax LF prot -5, BoNT A protease 0, Autofluor counter 3576, MazF activator 1 and BoNT-F LC inh 0.
`CCC(CC)C(=O)NCc1ccc2c(c1)cc(C)n2C` gave Anthrax LF prot -1, BoNT A protease 32*, Autofluor counter 3772, MazF activator 0, BoNT-F LC inh -37, VHR inh abs 31, BoNTA LC inh 1 2, BoNTF LC inh 1 -5 and LF protease CP1 -2.
c1ccc2c(C3=NNC(=NC4CC4)SC3)c[nH]c2c1 was read as Anthrax LF prot 12, BoNT A protease 41*, Autofluor counter 4586, MazF activator 4, BoNT-F LC inh -10, VHR inh abs 5, BoNTA LC inh 1 7, BoNTF LC inh 1 -19 and LF protease CP1 9.
`O=C1C2C3C=CC(CC3)C2C(=O)N1c1ccc(Cl)cc1Cl` (stereo not drawn) gave Anthrax LF prot 3, BoNT A protease 3, Autofluor counter 4588, MazF activator 11, BoNT-F LC inh 60*, VHR inh abs 30, BoNTA LC inh 1 -1, BoNTF LC inh 1 -6 and LF protease CP1 -1.
Cn1c(=O)c(/C=C/c2ccc(F)cc2)nc2ccccc21 was read as Anthrax LF prot 16, BoNT A protease 33*, Autofluor counter 4159, MazF activator -12, BoNT-F LC inh 2, VHR inh abs 30, BoNTA LC inh 1 24, BoNTF LC inh 1 2 and LF protease CP1 9.
Screening CS(=O)(=O)Nc1ccccc1C(=O)Nc1ccccc1C(=O)N1CCCC1 returned Anthrax LF prot 0, BoNT A protease -1, Autofluor counter 5500, MazF activator 2, BoNT-F LC inh -2 and VHR inh abs 40.
`COc1cccc(OCCNC(=O)c2cc(OC)c(OC)c(OC)c2)c1` gave Anthrax LF prot -14, BoNT A protease 0, Autofluor counter 3054, MazF activator -6, BoNT-F LC inh 40*, VHR inh abs -2, BoNTA LC inh 1 -1, BoNTF LC inh 1 0 and LF protease CP1 2.
`CSc1ccc(C(=O)C2CCCN(CCCn3cccn3)C2)cc1` (stereo not drawn) gave Anthrax LF prot 0, BoNT A protease 3, Autofluor counter 2175, MazF activator 1, BoNT-F LC inh 37*, VHR inh abs 31, BoNTA LC inh 1 0, BoNTF LC inh 1 0 and LF protease CP1 7.
CCCc1cc(C(=O)N2CCN(C(c3ccccc3)c3ccccc3)CC2)no1 was read as Anthrax LF prot -4, BoNT A protease 0, Autofluor counter 5879, MazF activator 1, BoNT-F LC inh 1 and VHR inh abs 7.
For CC1(C(=O)N2Cc3ccccc3C2)CCN1C(=O)C1(c2ccc(Cl)cc2)CC1 (stereo not drawn) the results were Anthrax LF prot 3, BoNT A protease 0, Autofluor counter 2799 and BoNT-F LC inh 2.
`CCN(CC)CCOC(=O)c1ccc(NC(=O)CCCN2C(=O)/C(=C/c3cccs3)SC2=S)cc1` gave Anthrax LF prot 9, BoNT A protease 10, Autofluor counter 6282, MazF activator -25, BoNT-F LC inh -4 and VHR inh abs 11.
`COc1ccc(-c2ccnc(SCC(=O)c3ccc(Cl)cc3)n2)cc1` gave Anthrax LF prot 38*, BoNT A protease 8, Autofluor counter 6905, MazF activator -3, BoNT-F LC inh 70*, VHR inh abs 33, BoNTA LC inh 1 0, BoNTF LC inh 1 -4 and LF protease CP1 -2.
Screening CCn1c(CCNC(=O)c2ccc(OC)c(OC)c2)nc2ccccc21 returned Anthrax LF prot 1, BoNT A protease 2, Autofluor counter 4085, MazF activator -2, BoNT-F LC inh 40*, VHR inh abs 16, BoNTA LC inh 1 2, BoNTF LC inh 1 3 and LF protease CP1 0.
For Cc1cc(C)nc(NS(=O)(=O)c2ccc(NC(=O)c3ccc4c(c3)OCCO4)cc2)n1 the results were Anthrax LF prot 3, BoNT A protease 4, Autofluor counter 4686, MazF activator -13, BoNT-F LC inh 36*, VHR inh abs 15, BoNTA LC inh 1 0, BoNTF LC inh 1 -6 and LF protease CP1 -4.
CCOC(=O)c1[nH]cnc1C(=O)N1CCN(C(=O)OC(C)(C)C)CC1 was read as Anthrax LF prot -1, BoNT A protease 0, Autofluor counter 2907, MazF activator 3 and BoNT-F LC inh -2.
`COc1ccc(OC)c(CN2CCN(C(=O)CCNC(=O)c3ccc(Br)cc3)CC2)c1` gave Anthrax LF prot -2, BoNT A protease 34*, Autofluor counter inconclusive, MazF activator 2, BoNT-F LC inh 1, BoNTA LC inh 1 0, BoNTF LC inh 1 2 and LF protease CP1 0.

Assay outcomes as filed in PubChem.
